Test results published in PMC7862700, “An all-to-all approach to the identification of sequence-specific readers for epigenetic DNA modifications on cytosine”.

How the values were obtained:
Experiment in all cases: DAPPL (digital affinity profiling via proximity ligation, sequencing); 10 mM Tris-HCl pH 7.5, 50 mM NaCl, 1 mM DTT, 4% glycerol, room temperature, 30 min; GST-TFs on glutathione beads, 16-mer random dsDNA library, 0.1% formaldehyde crosslink after washing; high values mean tight binding
Details in all cases: protein: recombinant; tags: N-terminal GST; dsDNA, one strand shown
FLI1 = molecular target: T1, FLI1 (Homo sapiens, UniProt Q01543 1-452)
T1 sequence: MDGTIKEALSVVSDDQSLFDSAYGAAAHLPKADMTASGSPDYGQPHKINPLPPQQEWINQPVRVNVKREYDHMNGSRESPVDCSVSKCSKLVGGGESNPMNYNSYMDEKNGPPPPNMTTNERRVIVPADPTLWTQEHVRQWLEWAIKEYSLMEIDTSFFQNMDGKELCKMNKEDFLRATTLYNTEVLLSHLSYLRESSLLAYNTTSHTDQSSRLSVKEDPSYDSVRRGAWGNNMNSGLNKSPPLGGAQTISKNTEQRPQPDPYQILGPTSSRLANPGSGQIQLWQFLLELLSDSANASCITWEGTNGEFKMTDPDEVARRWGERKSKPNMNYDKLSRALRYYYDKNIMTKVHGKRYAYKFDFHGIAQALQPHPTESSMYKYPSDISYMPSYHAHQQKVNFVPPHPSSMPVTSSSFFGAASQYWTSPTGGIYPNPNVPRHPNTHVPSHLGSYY
Procedure, shortened: (§1)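 Human transcription factors were made in yeast as GST fusions, captured on glutathione beads and barcoded with DNA. With a tag-only sample included, the pool was incubated with 200 nmole of a random double-stranded 16-mer DNA library in Tris/NaCl/DTT/glycerol buffer at room temperature for 30 min, then crosslinked with 0.1% formaldehyde after washing, ligated by proximity, amplified and sequenced. For binding signal, each hexamer's read frequency for a factor is divided by its frequency for the tag-only sample.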

SPIB = SPIB (Homo sapiens, UniProt Q01892 1-262)
Procedure, shortened: as §1

ELK3 = molecular target: T2, ELK3 (Homo sapiens, UniProt P41970 1-407)
T2 sequence: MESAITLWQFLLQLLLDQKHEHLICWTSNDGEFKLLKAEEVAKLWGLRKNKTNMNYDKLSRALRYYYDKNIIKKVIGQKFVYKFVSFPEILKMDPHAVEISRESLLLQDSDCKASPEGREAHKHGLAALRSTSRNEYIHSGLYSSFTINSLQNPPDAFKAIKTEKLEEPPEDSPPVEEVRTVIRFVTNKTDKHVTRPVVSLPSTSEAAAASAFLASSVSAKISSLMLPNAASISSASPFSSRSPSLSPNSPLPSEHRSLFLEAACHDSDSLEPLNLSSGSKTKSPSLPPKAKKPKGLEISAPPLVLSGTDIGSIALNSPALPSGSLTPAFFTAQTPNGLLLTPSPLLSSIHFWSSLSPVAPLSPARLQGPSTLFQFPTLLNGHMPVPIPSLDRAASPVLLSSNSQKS
Procedure, shortened: as §1

ELF4 = ELF4 (Homo sapiens, UniProt Q99607 1-663)
Procedure, shortened: as §1

ELK4 = molecular target: T3, ELK4 (Homo sapiens, UniProt P28324-2 1-405)
T3 sequence: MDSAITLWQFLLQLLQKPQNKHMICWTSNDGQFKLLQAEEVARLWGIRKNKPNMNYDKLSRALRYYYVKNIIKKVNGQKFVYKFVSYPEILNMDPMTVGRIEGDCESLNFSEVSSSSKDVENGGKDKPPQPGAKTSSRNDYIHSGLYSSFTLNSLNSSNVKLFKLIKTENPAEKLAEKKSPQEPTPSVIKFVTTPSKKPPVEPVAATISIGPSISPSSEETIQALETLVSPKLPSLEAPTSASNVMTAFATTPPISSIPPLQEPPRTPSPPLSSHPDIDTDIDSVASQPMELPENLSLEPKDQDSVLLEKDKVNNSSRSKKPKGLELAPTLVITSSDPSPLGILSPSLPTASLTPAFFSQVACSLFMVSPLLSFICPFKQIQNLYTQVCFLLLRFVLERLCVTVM
Procedure, shortened: as §1

ETV2 = molecular target: T4, ETV2 (Homo sapiens, UniProt O00321 1-342)
T4 sequence: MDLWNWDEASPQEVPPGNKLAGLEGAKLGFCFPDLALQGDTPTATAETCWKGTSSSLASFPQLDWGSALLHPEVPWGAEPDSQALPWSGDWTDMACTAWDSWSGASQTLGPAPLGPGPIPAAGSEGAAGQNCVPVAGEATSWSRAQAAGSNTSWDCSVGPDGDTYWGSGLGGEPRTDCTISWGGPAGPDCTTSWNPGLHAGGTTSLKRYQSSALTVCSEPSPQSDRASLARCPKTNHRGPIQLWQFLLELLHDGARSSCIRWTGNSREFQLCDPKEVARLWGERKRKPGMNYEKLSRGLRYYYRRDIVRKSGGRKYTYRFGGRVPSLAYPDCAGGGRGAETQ
Procedure, shortened: as §1

ETV1 = ETV1 (Homo sapiens, UniProt P50549 1-477)
Procedure, shortened: as §1

ETV3L = molecular target: T5, ETV3L (Homo sapiens, UniProt Q6ZN32 1-361)
T5 sequence: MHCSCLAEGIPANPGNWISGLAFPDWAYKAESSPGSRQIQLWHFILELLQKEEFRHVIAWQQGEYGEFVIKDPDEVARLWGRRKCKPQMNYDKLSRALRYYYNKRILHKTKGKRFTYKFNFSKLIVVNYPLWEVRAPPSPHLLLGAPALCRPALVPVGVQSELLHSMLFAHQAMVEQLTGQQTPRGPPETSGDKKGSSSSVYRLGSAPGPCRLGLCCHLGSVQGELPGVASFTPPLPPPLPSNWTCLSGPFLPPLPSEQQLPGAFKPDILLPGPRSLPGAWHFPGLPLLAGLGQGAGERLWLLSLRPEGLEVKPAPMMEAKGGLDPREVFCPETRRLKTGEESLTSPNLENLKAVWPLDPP
Procedure, shortened: as §1

ETV3 = molecular target: T6, ETV3 (Homo sapiens, UniProt P41162-2 1-143)
T6 sequence: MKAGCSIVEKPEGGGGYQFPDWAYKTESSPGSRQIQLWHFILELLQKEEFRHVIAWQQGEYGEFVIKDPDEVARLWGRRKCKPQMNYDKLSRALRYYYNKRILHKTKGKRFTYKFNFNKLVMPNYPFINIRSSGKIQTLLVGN
Procedure, shortened: as §1

ELK1 = molecular target: T7, ELK1 (Homo sapiens, UniProt P19419 1-428)
T7 sequence: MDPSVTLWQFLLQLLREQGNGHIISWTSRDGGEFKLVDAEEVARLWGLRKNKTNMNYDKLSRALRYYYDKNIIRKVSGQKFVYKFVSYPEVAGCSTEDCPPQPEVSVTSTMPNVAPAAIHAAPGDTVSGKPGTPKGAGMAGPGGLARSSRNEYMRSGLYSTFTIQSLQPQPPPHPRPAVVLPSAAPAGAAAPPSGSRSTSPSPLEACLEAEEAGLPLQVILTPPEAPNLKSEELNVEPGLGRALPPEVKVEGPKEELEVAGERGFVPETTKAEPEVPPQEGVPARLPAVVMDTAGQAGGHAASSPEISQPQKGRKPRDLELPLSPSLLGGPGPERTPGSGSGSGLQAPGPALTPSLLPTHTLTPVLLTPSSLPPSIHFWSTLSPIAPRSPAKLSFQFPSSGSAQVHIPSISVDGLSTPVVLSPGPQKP
Procedure, shortened: as §1

GABPA = molecular target: T8, GABPA (Homo sapiens, UniProt Q06546 1-454)
T8 sequence: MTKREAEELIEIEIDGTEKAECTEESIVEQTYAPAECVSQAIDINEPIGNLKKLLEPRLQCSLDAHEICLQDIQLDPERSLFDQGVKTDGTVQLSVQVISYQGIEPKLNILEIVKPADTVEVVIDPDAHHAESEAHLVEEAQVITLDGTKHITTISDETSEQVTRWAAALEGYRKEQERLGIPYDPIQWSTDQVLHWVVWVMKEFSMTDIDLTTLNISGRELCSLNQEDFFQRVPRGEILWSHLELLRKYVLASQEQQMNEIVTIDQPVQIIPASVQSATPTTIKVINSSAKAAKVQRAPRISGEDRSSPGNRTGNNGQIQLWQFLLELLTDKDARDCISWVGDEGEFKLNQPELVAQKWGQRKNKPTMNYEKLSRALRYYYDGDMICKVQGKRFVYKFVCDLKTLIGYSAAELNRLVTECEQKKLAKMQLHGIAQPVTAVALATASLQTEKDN
Procedure, shortened: as §1

ERF = molecular target: T9, ERF (Homo sapiens, UniProt P50548 1-548)
T9 sequence: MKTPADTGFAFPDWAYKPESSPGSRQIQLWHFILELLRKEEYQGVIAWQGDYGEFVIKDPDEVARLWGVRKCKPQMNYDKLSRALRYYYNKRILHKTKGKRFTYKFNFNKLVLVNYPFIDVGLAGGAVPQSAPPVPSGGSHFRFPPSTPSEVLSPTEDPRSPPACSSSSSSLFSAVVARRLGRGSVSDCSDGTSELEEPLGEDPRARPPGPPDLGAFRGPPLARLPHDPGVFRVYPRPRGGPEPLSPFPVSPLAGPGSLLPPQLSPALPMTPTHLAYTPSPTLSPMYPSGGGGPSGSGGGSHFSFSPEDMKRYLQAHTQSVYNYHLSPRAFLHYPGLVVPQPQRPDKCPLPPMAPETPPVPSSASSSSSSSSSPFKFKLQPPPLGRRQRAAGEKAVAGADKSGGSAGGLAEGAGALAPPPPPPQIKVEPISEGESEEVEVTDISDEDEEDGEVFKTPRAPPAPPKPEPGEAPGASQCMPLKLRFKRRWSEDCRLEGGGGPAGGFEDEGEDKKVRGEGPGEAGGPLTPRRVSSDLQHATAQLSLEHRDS
Procedure, shortened: as §1

Chain of ELF4 (Q99607 whole entry): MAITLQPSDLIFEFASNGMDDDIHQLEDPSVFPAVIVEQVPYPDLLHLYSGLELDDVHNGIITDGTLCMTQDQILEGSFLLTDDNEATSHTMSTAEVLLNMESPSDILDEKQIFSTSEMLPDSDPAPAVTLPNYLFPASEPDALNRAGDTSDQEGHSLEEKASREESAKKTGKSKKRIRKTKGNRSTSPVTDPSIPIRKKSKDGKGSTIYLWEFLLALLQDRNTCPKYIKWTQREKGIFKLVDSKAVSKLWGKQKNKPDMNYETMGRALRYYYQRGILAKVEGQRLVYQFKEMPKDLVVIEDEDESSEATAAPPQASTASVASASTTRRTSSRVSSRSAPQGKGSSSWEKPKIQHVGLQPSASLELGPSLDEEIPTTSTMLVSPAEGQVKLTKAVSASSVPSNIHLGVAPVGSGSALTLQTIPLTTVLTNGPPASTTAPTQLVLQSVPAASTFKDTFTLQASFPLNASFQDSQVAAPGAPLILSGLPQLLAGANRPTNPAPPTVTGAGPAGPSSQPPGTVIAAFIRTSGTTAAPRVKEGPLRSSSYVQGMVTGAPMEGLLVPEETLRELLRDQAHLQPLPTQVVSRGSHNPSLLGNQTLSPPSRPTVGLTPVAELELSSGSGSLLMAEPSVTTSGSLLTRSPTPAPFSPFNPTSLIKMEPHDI
Chain of SPIB (Q01892 whole entry): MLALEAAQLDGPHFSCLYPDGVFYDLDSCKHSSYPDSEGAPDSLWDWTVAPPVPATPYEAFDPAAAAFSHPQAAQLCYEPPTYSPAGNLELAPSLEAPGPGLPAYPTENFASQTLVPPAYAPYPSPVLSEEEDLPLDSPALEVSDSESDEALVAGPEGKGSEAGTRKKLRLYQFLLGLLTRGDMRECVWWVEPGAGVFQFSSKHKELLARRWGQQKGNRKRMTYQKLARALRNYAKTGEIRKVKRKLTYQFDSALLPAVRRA
Chain of ETV1 (P50549 whole entry): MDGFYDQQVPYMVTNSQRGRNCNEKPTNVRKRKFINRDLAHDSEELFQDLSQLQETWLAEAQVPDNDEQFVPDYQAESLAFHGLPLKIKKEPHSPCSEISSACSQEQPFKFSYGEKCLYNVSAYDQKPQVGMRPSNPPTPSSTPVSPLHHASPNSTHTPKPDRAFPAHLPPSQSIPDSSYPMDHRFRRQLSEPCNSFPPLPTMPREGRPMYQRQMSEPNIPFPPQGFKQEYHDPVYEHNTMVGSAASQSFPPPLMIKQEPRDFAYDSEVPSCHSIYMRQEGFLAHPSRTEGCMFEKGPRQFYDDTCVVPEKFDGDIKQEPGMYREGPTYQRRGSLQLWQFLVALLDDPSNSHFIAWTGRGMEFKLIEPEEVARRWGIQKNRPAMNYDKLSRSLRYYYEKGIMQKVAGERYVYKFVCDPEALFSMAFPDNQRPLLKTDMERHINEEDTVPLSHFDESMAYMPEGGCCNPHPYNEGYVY

Sequence	binding signal (FLI1)	binding signal (SPIB)	binding signal (ELK3)	binding signal (ELF4)	binding signal (ELK4)	binding signal (ETV2)	binding signal (ETV1)	binding signal (ETV3L)	binding signal (ETV3)	binding signal (ELK1)	binding signal (GABPA)	binding signal (ERF)
CAAGCT	1.05 fold enrichment (6-mer frequency, TF over GST control)	1.04 fold enrichment (6-mer frequency, TF over GST control)	1.03 fold enrichment (6-mer frequency, TF over GST control)	1.02 fold enrichment (6-mer frequency, TF over GST control)	1.13 fold enrichment (6-mer frequency, TF over GST control)	1.02 fold enrichment (6-mer frequency, TF over GST control)	1.04 fold enrichment (6-mer frequency, TF over GST control)	1.05 fold enrichment (6-mer frequency, TF over GST control)	1.02 fold enrichment (6-mer frequency, TF over GST control)	–	–	–
GACTGC	1.03 fold enrichment (6-mer frequency, TF over GST control)	–	–	1.01 fold enrichment (6-mer frequency, TF over GST control)	1.08 fold enrichment (6-mer frequency, TF over GST control)	–	–	1.02 fold enrichment (6-mer frequency, TF over GST control)	–	1.03 fold enrichment (6-mer frequency, TF over GST control)	1.11 fold enrichment (6-mer frequency, TF over GST control)	1.03 fold enrichment (6-mer frequency, TF over GST control)
